Reference: PubChem BioAssay (Tox21)
Values joined by “and” are separate entries in the source; they are usually repeats but may differ in a detail not shown here. Equal values may be shown once. Inconclusive results are not listed. A number with no mark means an inactive call. Active and inactive are the calls of the source. Unless noted, calls follow the shape of the dose curve; as a rule, active = well fitted cell-killing curve with a large enough effect in the repeat runs; inconclusive = weak or mixed curves; inactive = no such curve, though single readings can be large or run the other way.

Tested on: not listed separately
Test: qHTS assay for identifying genotoxic compounds that show differential cytotoxicity against isogenic chicken DT40 cell lines with known DNA damage response pathways - Rad54/Ku70 mutant cell line (AID 743015); also: nearly all actives have a fitted effect of over 60% in size; also: potency is read from the fitted curve at half-maximal effect
Conditions: DT40 Rad54/Ku70 mutant viability, CellTiter-Glo, 40 h; series mostly up to 66.8 µM; activity change, negative = cytotoxicity: at the top concentration
% is scaled to controls: 0 for no effect and ±100 for the full control effect.

| SMILES | activity change, negative = cytotoxicity | Potency |
| --- | --- | --- |
| COC(C)(C)C | 6.16% |  |
| CCOP(=S)(OCC)Oc1ncn(-c2ccccc2)n1 |  | 48.6 µM (active) |
| CC(Cl)(Cl)[N+](=O)[O-] | 6.07% |  |
| Cc1cnc[nH]1 | 4.61% |  |
| CC1=C(C(=O)Nc2ccccc2)S(=O)(=O)CCO1 |  | 17.2 µM (active) |
| O=C1c2ccccc2C(=O)c2ccccc21 | 3.84% |  |
| CC(C)CC#N | -4.6% [at 95.1 µM] |  |
| CNC(=O)Oc1ccc(N(C)C)c(C)c1 |  | 68.6 µM (active) |
| N#CC(Cl)(Cl)Cl | 5.4% |  |
| ClC(Cl)(Cl)C(Cl)(Cl)Cl | 3.51% [at 95.1 µM] |  |
| Cc1nc(N)nc(N)n1 | 0.733% [at 95.1 µM] |  |
| c1cc[c]([Hg][c]2ccccc2)cc1 |  | 0.193 µM (active) |
| N#Cc1ccncc1 | 13% [at 95.1 µM] |  |
| C[C@H]1CCC[C@H](O)CCCCCc2cc(O)cc(O)c2C(=O)O1 |  | 16.8 µM (active) and 43.6 µM (active) |
| Cc1ccccc1CO[C@@H]1C[C@@]2(C(C)C)CC[C@]1(C)O2 |  | 54.5 µM (active) |
| Nc1ccccc1Cl | -1.39% |  |
| CC1(C)COP(Oc2ccccc2)OC1 | 1.63% |  |
| CCCCOP(=O)(O)OCCCC | 7.17% |  |

| SMILES | activity change, negative = cytotoxicity | Potency |
| --- | --- | --- |
| O=C(O)c1ccc2[nH]cc(CCCCN3CC=C(c4ccccc4)CC3)c2c1 | -8.33% |  |
| CCN(CC)C(C)C(=O)c1ccccc1 (stereo unspecified) | -1.2% |  |
| CCCCc1c(C)nc(NCC)[nH]c1=O | 6.94% |  |
| CN1CCC(O)(c2ccc(F)cc2)C(C(=O)c2ccc(F)cc2)C1 (stereo unspecified) |  | 13.3 µM (active) |
| CCCCc1ccc(O)cc1 | 6.19% |  |
| O=[N+]([O-])c1cccc2c([N+](=O)[O-])cccc12 | 4.56% [at 95.1 µM] |  |
| COP(N)(=S)Oc1ccccc1C(=O)OC(C)C (stereo unspecified) | 2.85% |  |
| O=C(Nc1ccccc1)c1ccccc1I |  | 61.1 µM (active) |
| COc1ncc(F)c2nc(S(=O)(=O)Nc3c(F)cccc3F)nn12 | -6.37% |  |
| CCCSC(=O)N(CCC)CCC | 1.34% |  |
| CCC(=O)c1ccccc1 | 24.7% |  |
| c1cc2c(c(N3CCNCC3)c1)OCCO2 | -0.251% |  |
| COC(=O)C(c1ccccc1)C1CCCCN1 (stereo unspecified) |  | inactive |
| CCCCCCI | 0.872% |  |
| COc1cc(OC)nc(Oc2cccc(Oc3nc(OC)cc(OC)n3)c2C(=O)O)n1 | 12.4% |  |
| CNC(=O)Oc1ccccc1C1OCCO1 | 11.8% |  |
| C#C[C@]1(O)C=C[C@H]2[C@@H]3CCC4=CC(=O)CC[C@@H]4[C@H]3CC[C@@]21CC |  | 23.7 µM (active) |

Tested on: not listed separately
Test: qHTS assay to identify small molecule antagonists of the androgen receptor (AR) signaling pathway - cell viability counter screen (AID 743033; also: nearly all actives have a fitted effect of over 45% in size)
Conditions: AR-bla HEK293 viability, CellTiter-Glo luminescence, 16 h; series mostly up to 58.5 µM; activity change, negative = cytotoxicity: at the top concentration

| SMILES | activity change, negative = cytotoxicity | Potency |
| --- | --- | --- |
| COC(C)(C)C | -12.7% |  |
| CCOP(=S)(OCC)Oc1ncn(-c2ccccc2)n1 | -9.01% |  |
| CC(Cl)(Cl)[N+](=O)[O-] | -5.33% |  |
| Cc1cnc[nH]1 | 4.33% |  |
| CC1=C(C(=O)Nc2ccccc2)S(=O)(=O)CCO1 | 7.63% |  |
| O=C1c2ccccc2C(=O)c2ccccc21 | 0% |  |
| CC(C)CC#N | 0.16% [at 78.9 µM] |  |
| CNC(=O)Oc1ccc(N(C)C)c(C)c1 | 1.22% |  |
| N#CC(Cl)(Cl)Cl | 3.2% |  |
| ClC(Cl)(Cl)C(Cl)(Cl)Cl | 1.17% [at 78.9 µM] |  |
| Cc1nc(N)nc(N)n1 | 0.286% [at 78.9 µM] |  |
| c1cc[c]([Hg][c]2ccccc2)cc1 | -14.5% |  |
| N#Cc1ccncc1 | 8.12% [at 78.9 µM] |  |
| C[C@H]1CCC[C@H](O)CCCCCc2cc(O)cc(O)c2C(=O)O1 | -16% |  |
| Cc1ccccc1CO[C@@H]1C[C@@]2(C(C)C)CC[C@]1(C)O2 | -1.29% |  |
| Nc1ccccc1Cl | -21.3% |  |
| CC1(C)COP(Oc2ccccc2)OC1 | 13% |  |
| CCCCOP(=O)(O)OCCCC | 10.3% |  |

| SMILES | activity change, negative = cytotoxicity | Potency |
| --- | --- | --- |
| O=C(O)c1ccc2[nH]cc(CCCCN3CC=C(c4ccccc4)CC3)c2c1 | -5.64% |  |
| CCN(CC)C(C)C(=O)c1ccccc1 (stereo unspecified) | 18.8% |  |
| CCCCc1c(C)nc(NCC)[nH]c1=O | -20.4% |  |
| CN1CCC(O)(c2ccc(F)cc2)C(C(=O)c2ccc(F)cc2)C1 (stereo unspecified) | 0.937% |  |
| CCCCc1ccc(O)cc1 | -18% |  |
| O=[N+]([O-])c1cccc2c([N+](=O)[O-])cccc12 | 1.79% [at 78.9 µM] |  |
| COP(N)(=S)Oc1ccccc1C(=O)OC(C)C (stereo unspecified) | 1.2% |  |
| O=C(Nc1ccccc1)c1ccccc1I | -8.82% |  |
| COc1ncc(F)c2nc(S(=O)(=O)Nc3c(F)cccc3F)nn12 | -0.724% |  |
| CCCSC(=O)N(CCC)CCC | 0.152% |  |
| CCC(=O)c1ccccc1 | 8.01% |  |
| c1cc2c(c(N3CCNCC3)c1)OCCO2 | 2.09% |  |
| COC(=O)C(c1ccccc1)C1CCCCN1 (stereo unspecified) |  | inactive |
| CCCCCCI | -6.42% |  |
| COc1cc(OC)nc(Oc2cccc(Oc3nc(OC)cc(OC)n3)c2C(=O)O)n1 | -2.85% |  |
| CNC(=O)Oc1ccccc1C1OCCO1 | 0.662% |  |
| C#C[C@]1(O)C=C[C@H]2[C@@H]3CCC4=CC(=O)CC[C@@H]4[C@H]3CC[C@@]21CC | -2.32% |  |

Target: Androgen receptor (Homo sapiens) (UniProt P10275)
Test: qHTS assay to identify small molecule antagonists of the androgen receptor (AR) signaling pathway (AID 743035; active = well fitted inhibition curve with a large enough effect in the signal ratio in the repeat runs, not every such curve was filed as active; the % refers to the signal ratio; also: potency is read from the fitted curve at half-maximal effect)
Conditions: HEK293 AR-UAS-bla, R1881-stimulated, beta-lactamase FRET, 16 h; series mostly up to 58.5 µM; activity change, negative = inhibition: at the top concentration
In short: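 Cell line: GeneBLAzer AR-UAS-bla GripTite (HEK293). Stimulus: R1881 added after compound. Exposure: 16 h, 37C, 5% CO2. Readout: LiveBLAzer B/G FRET fluorescence after 2 h at room temperature.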

Sequence of Androgen receptor (Homo sapiens) (P10275 whole entry, looked up): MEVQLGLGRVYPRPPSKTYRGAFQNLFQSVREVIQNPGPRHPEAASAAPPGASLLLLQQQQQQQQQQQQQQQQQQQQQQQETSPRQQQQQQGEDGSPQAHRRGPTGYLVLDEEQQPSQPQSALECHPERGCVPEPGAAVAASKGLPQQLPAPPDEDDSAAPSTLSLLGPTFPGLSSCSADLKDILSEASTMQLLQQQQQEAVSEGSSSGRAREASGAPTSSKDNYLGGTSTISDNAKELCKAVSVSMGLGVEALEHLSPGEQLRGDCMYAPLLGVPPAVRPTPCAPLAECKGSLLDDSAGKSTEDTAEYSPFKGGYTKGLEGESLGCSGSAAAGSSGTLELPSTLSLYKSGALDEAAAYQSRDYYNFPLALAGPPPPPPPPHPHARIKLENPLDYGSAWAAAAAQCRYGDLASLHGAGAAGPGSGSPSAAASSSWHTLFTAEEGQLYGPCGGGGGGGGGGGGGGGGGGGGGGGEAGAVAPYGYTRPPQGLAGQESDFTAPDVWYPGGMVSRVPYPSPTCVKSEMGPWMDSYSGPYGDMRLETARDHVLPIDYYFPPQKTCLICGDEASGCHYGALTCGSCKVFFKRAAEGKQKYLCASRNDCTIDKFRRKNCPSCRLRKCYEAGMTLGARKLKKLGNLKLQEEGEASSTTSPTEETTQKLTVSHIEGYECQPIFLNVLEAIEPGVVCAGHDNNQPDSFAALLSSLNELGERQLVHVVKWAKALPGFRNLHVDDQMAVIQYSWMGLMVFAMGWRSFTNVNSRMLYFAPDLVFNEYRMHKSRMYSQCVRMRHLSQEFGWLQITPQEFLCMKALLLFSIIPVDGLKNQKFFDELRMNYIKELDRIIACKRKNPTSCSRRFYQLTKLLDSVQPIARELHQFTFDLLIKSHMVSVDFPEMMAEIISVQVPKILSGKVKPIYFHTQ

| SMILES | activity change, negative = inhibition | Potency |
| --- | --- | --- |
| CC(Cl)(Cl)[N+](=O)[O-] | -1.9% |  |
| Cc1cnc[nH]1 | 5.97% |  |
| CC(C)CC#N | 0.229% [at 78.9 µM] |  |
| N#CC(Cl)(Cl)Cl | -1.08% |  |
| Cc1nc(N)nc(N)n1 | 3.25% [at 78.9 µM] |  |
| c1cc[c]([Hg][c]2ccccc2)cc1 |  | 43.6 µM (active) |
| Cc1ccccc1CO[C@@H]1C[C@@]2(C(C)C)CC[C@]1(C)O2 | 0.218% |  |
| Nc1ccccc1Cl | 5.03% |  |
| CC1(C)COP(Oc2ccccc2)OC1 | -0.491% |  |
| CCCCOP(=O)(O)OCCCC | 0.193% |  |
| O=C(O)c1ccc2[nH]cc(CCCCN3CC=C(c4ccccc4)CC3)c2c1 | 4.98% |  |
| CCN(CC)C(C)C(=O)c1ccccc1 (stereo unspecified) | 10.2% |  |
| O=[N+]([O-])c1cccc2c([N+](=O)[O-])cccc12 | -7.99% [at 78.9 µM] |  |
| COP(N)(=S)Oc1ccccc1C(=O)OC(C)C (stereo unspecified) | 10.5% |  |
| COc1ncc(F)c2nc(S(=O)(=O)Nc3c(F)cccc3F)nn12 | -2.16% |  |
| CCC(=O)c1ccccc1 | 3.43% |  |
| c1cc2c(c(N3CCNCC3)c1)OCCO2 | 1.36% |  |
| COC(=O)C(c1ccccc1)C1CCCCN1 (stereo unspecified) |  | inactive |
| CCCCCCI | -7.77% |  |
| COc1cc(OC)nc(Oc2cccc(Oc3nc(OC)cc(OC)n3)c2C(=O)O)n1 | 0.0193% |  |
| C#C[C@]1(O)C=C[C@H]2[C@@H]3CCC4=CC(=O)CC[C@@H]4[C@H]3CC[C@@]21CC |  | 0.19 µM (active) |
